Laboratory results reported in ChEMBL document CHEMBL1961873, “Compounds: GSK PKIS; Assays: Nanosyn kinase panel” (2012).

How the values were obtained:
[1] = target: Tyrosine-protein kinase receptor UFO (Homo sapiens) (UniProt P30530); settings: at 1 µM
[2] = target: Tyrosine-protein kinase Blk (Homo sapiens) (UniProt P51451); settings: at 0.1 µM
[3] = target: Tyrosine-protein kinase Blk (Homo sapiens) (UniProt P51451); settings: at 1 µM
[4] = target: T1, Cytoplasmic tyrosine-protein kinase BMX (Homo sapiens) (UniProt P51813); settings: at 0.1 µM
T1 sequence (whole entry): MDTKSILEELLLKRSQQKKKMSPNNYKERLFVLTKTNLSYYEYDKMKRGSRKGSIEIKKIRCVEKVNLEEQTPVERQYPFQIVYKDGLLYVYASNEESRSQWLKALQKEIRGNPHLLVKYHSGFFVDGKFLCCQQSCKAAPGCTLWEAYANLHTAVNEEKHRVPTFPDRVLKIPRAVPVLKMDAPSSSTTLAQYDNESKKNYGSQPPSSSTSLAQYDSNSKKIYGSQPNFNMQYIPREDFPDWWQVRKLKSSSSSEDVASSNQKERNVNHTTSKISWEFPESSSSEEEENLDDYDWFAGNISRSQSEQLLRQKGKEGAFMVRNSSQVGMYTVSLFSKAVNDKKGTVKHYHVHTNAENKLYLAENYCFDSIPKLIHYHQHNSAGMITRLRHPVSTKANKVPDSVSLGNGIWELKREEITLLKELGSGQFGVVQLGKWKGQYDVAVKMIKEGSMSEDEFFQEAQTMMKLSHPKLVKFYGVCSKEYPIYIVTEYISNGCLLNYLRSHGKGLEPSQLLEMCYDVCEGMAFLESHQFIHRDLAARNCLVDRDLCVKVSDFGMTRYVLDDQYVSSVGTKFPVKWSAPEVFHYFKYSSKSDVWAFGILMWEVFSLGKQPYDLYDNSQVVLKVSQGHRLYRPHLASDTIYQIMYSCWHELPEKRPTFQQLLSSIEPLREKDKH

[5] = target: T1, Cytoplasmic tyrosine-protein kinase BMX (Homo sapiens); settings: at 1 µM
[6] = target: Protein-tyrosine kinase 6 (Homo sapiens) (UniProt Q13882); settings: at 0.1 µM
[7] = target: Protein-tyrosine kinase 6 (Homo sapiens) (UniProt Q13882); settings: at 1 µM
[8] = target: Tyrosine-protein kinase BTK (Homo sapiens) (UniProt Q06187); settings: at 0.1 µM
[9] = target: Tyrosine-protein kinase BTK (Homo sapiens) (UniProt Q06187); settings: at 1 µM
[10] = target: Tyrosine-protein kinase CSK (Homo sapiens) (UniProt P41240); settings: at 0.1 µM
[11] = target: Tyrosine-protein kinase CSK (Homo sapiens) (UniProt P41240); settings: at 1 µM
[12] = target: T2, Discoidin domain-containing receptor 2 (Homo sapiens) (UniProt Q16832); settings: at 0.1 µM
T2 sequence (whole entry): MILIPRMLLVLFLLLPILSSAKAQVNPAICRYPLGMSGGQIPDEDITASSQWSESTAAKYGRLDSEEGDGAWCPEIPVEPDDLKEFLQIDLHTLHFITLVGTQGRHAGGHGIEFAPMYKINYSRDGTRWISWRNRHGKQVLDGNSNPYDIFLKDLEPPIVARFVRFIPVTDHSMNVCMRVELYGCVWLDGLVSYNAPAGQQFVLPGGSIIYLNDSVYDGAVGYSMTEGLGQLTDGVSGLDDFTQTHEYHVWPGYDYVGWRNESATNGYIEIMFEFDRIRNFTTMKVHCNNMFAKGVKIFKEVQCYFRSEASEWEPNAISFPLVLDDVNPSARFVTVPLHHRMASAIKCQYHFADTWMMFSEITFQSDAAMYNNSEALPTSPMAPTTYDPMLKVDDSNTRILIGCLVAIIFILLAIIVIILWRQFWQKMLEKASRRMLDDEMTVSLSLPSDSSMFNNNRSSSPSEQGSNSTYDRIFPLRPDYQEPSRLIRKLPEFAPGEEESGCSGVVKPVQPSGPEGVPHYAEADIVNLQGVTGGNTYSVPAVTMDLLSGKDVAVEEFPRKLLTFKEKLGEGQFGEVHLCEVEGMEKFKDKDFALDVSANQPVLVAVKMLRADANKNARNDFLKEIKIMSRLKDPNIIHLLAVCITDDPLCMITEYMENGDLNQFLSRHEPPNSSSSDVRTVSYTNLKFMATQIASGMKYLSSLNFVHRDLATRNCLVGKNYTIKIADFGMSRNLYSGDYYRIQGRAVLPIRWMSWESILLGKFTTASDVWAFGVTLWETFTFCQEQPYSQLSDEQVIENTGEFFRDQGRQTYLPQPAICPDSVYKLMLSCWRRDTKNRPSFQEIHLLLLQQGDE

[13] = target: T2, Discoidin domain-containing receptor 2 (Homo sapiens); settings: at 1 µM
[14] = target: Epidermal growth factor receptor (Homo sapiens) (UniProt P00533); settings: at 0.1 µM
[15] = target: Epidermal growth factor receptor (Homo sapiens) (UniProt P00533); settings: at 1 µM
[16] = tested on: Epidermal growth factor receptor (Homo sapiens), P00533 [L858R]; settings: at 0.1 µM
[17] = tested on: Epidermal growth factor receptor (Homo sapiens), P00533 [L858R]; settings: at 1 µM
[18] = tested on: Epidermal growth factor receptor (Homo sapiens), P00533 [L861Q]; settings: at 0.1 µM
[19] = tested on: Epidermal growth factor receptor (Homo sapiens), P00533 [L861Q]; settings: at 1 µM
[20] = tested on: Epidermal growth factor receptor (Homo sapiens), P00533 [T790M]; settings: at 0.1 µM

Chain of Epidermal growth factor receptor (Homo sapiens), P00533 [L861Q] (P00533 whole entry L861Q): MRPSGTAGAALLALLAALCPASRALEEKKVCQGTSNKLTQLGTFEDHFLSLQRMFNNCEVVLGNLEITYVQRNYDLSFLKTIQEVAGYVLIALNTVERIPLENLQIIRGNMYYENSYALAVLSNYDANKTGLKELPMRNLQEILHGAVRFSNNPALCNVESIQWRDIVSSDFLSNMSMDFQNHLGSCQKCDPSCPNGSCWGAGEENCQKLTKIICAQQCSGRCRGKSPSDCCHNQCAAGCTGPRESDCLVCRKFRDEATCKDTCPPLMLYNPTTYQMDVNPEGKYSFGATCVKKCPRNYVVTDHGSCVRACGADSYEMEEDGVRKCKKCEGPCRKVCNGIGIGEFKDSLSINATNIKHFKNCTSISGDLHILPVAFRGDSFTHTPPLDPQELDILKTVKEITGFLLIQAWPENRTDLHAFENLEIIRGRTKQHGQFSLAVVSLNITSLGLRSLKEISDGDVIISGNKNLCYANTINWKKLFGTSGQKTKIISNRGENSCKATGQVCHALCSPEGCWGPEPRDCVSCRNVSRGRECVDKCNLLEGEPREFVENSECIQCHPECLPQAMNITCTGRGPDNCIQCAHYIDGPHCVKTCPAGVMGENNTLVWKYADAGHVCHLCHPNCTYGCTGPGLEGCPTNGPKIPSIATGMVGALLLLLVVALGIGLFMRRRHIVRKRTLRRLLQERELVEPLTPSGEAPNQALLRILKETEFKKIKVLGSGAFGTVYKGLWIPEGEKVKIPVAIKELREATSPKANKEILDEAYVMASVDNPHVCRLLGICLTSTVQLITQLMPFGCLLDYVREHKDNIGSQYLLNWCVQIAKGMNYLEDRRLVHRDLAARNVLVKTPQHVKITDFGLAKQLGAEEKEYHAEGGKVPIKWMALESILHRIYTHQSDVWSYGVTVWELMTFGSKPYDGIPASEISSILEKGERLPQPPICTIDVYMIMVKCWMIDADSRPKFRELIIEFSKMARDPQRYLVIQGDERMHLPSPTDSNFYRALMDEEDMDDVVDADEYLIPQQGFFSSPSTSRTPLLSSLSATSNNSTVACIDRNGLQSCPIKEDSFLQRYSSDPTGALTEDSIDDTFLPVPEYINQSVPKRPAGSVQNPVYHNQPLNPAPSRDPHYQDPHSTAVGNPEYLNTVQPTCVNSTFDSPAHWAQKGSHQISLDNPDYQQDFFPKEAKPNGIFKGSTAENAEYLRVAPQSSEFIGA
Chain of Epidermal growth factor receptor (Homo sapiens) (P00533 whole entry): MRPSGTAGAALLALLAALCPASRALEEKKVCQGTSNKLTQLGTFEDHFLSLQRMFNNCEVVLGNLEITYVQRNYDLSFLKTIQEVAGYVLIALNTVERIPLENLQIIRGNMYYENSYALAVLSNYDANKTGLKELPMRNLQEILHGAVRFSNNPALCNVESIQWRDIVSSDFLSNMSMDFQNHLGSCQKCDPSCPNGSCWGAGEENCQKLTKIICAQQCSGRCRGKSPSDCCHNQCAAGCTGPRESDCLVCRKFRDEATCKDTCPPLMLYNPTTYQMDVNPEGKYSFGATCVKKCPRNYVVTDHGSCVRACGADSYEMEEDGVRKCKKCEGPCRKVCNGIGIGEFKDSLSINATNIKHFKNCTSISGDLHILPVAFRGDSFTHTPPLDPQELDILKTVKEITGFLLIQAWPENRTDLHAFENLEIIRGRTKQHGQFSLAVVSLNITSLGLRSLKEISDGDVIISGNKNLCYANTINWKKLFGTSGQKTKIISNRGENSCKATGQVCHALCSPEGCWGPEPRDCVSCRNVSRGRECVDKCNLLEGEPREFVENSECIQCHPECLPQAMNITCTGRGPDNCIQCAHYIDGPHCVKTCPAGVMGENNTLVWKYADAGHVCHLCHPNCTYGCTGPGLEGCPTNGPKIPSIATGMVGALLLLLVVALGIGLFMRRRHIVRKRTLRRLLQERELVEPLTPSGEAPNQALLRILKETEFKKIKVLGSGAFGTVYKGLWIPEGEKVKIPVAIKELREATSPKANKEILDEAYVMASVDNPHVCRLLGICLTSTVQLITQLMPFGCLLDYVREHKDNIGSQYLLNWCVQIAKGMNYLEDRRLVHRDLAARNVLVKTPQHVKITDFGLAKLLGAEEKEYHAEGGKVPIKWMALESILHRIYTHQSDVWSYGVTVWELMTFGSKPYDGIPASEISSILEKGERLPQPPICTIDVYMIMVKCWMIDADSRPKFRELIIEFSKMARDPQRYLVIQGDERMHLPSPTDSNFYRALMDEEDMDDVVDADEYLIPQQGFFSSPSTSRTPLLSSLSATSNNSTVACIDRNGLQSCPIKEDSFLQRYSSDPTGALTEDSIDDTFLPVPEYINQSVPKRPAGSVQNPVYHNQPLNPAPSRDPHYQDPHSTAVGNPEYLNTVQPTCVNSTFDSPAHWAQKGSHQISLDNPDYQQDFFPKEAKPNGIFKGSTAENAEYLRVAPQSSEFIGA
Chain of Tyrosine-protein kinase Blk (Homo sapiens) (P51451 2-505 limits assumed): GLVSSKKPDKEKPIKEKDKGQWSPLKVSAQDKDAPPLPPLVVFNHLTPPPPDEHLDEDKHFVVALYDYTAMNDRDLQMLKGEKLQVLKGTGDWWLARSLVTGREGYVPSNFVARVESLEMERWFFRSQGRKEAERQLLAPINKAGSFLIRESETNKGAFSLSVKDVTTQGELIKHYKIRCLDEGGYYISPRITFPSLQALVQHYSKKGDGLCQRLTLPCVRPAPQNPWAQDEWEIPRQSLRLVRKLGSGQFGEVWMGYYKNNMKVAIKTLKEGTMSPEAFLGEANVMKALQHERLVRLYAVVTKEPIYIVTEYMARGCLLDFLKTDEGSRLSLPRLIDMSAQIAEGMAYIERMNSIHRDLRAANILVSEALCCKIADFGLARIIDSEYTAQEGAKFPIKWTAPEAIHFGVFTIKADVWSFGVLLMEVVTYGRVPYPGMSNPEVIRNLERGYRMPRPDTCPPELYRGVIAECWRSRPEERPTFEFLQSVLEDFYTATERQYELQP
Chain of Tyrosine-protein kinase receptor UFO (Homo sapiens) (P30530 whole entry): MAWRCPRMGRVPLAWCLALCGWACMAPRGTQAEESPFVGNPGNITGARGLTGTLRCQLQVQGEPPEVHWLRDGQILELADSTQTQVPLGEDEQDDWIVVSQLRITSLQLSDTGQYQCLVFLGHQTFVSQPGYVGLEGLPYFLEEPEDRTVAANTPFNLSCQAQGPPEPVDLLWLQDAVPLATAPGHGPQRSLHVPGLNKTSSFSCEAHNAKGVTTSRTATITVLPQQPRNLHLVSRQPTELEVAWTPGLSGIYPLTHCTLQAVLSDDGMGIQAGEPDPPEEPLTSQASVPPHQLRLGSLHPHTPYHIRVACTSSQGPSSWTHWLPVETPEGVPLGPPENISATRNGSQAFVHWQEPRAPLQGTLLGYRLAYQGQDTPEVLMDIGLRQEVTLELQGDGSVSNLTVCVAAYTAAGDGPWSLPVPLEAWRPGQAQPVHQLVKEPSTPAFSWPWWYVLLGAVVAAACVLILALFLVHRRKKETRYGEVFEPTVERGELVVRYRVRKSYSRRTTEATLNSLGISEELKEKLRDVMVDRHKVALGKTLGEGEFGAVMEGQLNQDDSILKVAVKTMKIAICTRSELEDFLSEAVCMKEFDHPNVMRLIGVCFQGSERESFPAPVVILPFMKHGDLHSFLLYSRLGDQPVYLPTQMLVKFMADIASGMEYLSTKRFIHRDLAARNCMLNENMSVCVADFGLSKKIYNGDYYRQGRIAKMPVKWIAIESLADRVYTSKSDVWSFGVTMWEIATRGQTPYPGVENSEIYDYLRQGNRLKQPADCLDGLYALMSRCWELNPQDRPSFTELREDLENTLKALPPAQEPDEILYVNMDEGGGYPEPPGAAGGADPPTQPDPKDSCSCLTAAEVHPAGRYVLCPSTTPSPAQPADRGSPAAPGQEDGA
Chain of Epidermal growth factor receptor (Homo sapiens), P00533 [L858R] (P00533 whole entry L858R): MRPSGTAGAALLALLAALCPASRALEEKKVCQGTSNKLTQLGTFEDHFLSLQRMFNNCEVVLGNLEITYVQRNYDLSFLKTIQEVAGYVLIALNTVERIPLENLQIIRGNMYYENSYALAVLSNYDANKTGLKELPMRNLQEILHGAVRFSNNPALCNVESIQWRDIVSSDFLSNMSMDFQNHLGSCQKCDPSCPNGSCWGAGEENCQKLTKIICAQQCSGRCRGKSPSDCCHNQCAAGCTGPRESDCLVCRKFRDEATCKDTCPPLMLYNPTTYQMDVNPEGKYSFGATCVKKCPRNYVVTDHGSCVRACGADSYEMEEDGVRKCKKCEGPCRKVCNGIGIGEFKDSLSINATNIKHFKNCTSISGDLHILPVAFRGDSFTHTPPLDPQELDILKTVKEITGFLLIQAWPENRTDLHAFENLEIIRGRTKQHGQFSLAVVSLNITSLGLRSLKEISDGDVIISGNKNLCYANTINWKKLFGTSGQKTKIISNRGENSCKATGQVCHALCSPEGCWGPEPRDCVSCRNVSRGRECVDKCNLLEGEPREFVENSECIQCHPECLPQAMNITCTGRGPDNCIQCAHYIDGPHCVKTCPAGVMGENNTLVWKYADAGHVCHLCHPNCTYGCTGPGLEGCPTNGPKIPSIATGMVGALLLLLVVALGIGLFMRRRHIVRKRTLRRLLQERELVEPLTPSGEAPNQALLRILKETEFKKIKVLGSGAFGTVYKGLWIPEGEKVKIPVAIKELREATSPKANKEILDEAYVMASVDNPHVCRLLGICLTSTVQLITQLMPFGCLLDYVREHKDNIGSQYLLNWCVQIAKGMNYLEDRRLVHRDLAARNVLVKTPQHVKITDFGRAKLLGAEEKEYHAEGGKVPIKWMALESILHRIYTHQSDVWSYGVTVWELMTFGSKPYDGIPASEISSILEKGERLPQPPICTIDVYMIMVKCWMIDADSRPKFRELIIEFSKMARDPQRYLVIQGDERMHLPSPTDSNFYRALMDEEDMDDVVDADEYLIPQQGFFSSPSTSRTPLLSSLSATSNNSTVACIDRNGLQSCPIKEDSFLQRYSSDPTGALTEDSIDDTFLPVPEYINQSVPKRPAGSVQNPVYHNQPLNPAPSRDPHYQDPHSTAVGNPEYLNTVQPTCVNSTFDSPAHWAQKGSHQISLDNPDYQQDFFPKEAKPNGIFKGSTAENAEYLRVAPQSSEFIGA

SMILES	inhibition [1] [%]	inhibition [2] [%]	inhibition [3] [%]	inhibition [4] [%]	inhibition [5] [%]	inhibition [6] [%]	inhibition [7] [%]	inhibition [8] [%]	inhibition [9] [%]	inhibition [10] [%]	inhibition [11] [%]	inhibition [12] [%]	inhibition [13] [%]	inhibition [14] [%]	inhibition [15] [%]	inhibition [16] [%]	inhibition [17] [%]	inhibition [18] [%]	inhibition [19] [%]	inhibition [20] [%]
COC(=O)Nc1nc2cc(Oc3cccc(NC(=O)Nc4cc(C(F)(F)F)ccc4F)c3)ccc2[nH]1	1.25	-0.47	1.35	1.84	-1.52	-1.63	-2.33	-0.22	-0.18	-2.03	2.36	13.2	68.6	0.87	1.45	-1.54	1.41	-1.86	-4.32	-1.19
COc1cc2ncn(-c3cc(O[C@H](C)c4ccccc4Cl)c(C(N)=O)s3)c2cc1OC	8.37	5.28	23.4	2.09	9.76	-0.56	3.6	1.78	6.48	4.29	10.1	8.95	12	3.12	3.34	3.8	14.9	2.61	5.37	1.29
O=C1NC(=O)C(c2ccccc2Cl)=C1Nc1cccc(O)c1	-1.28	1.66	4.61	2.35	4.21	3.64	2.79	0.01	1.37	1.31	3.08	-0.34	-0.1	2.49	5.23	3.81	3.71	0.72	3.71	1.27
CS(=O)(=O)CCNCc1ccc(-c2ccc3ncnc(Nc4ccc(OCc5cccc(F)c5)c(C(F)(F)F)c4)c3c2)o1	-5.02	2.7	3.9	3.53	3.77	4.08	5.42	0.73	-0.77	2.85	2.03	1.18	0.88	12.8	65.9	6.6	46.2	20.6	40.8	2.44
COc1cc(C)c(NC(=O)CN(C)C)cc1Nc1nc(Nc2cccc(F)c2C(N)=O)c2cc[nH]c2n1	63.7	0.68	4.45	0.07	2.64	3.06	23.8	0.31	0.16	1.05	-0.35	2.03	0.4	-1.1	5.3	1.75	6.19	2.96	5	5.98
Cc1cccc(-c2n[nH]cc2-c2ccc3ncccc3n2)n1	0.83	1.31	3.22	3	0.92	0.3	2.48	-0.91	-1.51	-1.25	0.97	0.57	0.86	-0.16	0.24	-0.08	-1.71	-1.59	-1.42	-0.88
COc1cccc(-n2ncc3c(N/N=C/c4cccc(F)c4)ncnc32)c1	1.49	-0.8	17.9	16.8	13.8	-0.23	5.33	-5.62	-4.52	1.19	4.81	1.22	2.49	0.53	8.49	6.62	37.9	2.52	7.42	-0.78
CNC(=O)c1cncc(/C=C/c2c(Cl)cccc2Cl)c1	-1.76	-1.91	5.69	4.95	22.8	13.5	56	-3.87	0.37	0.49	10.6	3.42	21.2	-0.54	0.79	0.61	14.2	2.27	4.01	1.23
CCn1c(-c2nonc2N)nc2c(C#CC(C)(C)O)nc(CN3CCCC3)cc21	1.53	-0.49	0.66	2.82	-1.55	-2.67	-1.74	-1.44	-1.15	-0.07	-4.12	1.3	5.64	1.34	1.12	-0.22	-1.48	-1.77	-4.01	-2.21
COc1cc2c(cc1Nc1nc(N3CCc4ccccc43)c3cc[nH]c3n1)N(C(=O)CN(C)C)CC2	21.4	0.59	4.28	-0.34	4.16	1.24	0.03	1.01	2.65	3.07	0.41	0.28	0.74	-0.08	1.28	1.45	2.18	1.47	-0.39	1.57
NCc1ccc(-c2nc(-c3ccc(Cl)c(O)c3)c(-c3ccncc3)[nH]2)cc1	3.04	0.72	10.4	12.4	28.9	13.9	58.7	1.91	6.57	-0.21	7.83	0.6	9.1	4.77	21.8	1.78	31.9	1.15	13.5	-0.03
COc1ccccc1Nc1ncc(-c2ccccc2)o1	-5.15	4.5	5.8	4.01	6.53	2.03	6.6	0.53	3.39	2.72	3.11	0.86	0.42	1.13	5.3	0.79	0.46	1.31	1.75	2.11
Nc1nc(-c2ccc3c(c2)C(=Cc2cc(Br)c(O)c(Br)c2)C(=O)N3)cs1	2.96	-4.1	5.56	-0.96	-0.09	-1.42	0.1	-1.45	-0.23	-4.69	-6.6	0.46	2.46	0.84	5.53	-3.68	8.58	0.03	1.67	-1.77
